Columns and labels:
[1] = molecular target: T1, Aspartate--tRNA(Asp/Asn) ligase (Mycobacterium tuberculosis (strain ATCC 25618 / H37Rv)) (UniProt P9WFW3); assay: Assay for Asp RNA synthetase-1 from Mycobacterium tuberculosis; format: functional; parameters: scale not given: direction of the effect not stated beside the values; settings: 30 µM; note: in the data most compounds retested in dose-response had high values
T1 sequence (whole entry): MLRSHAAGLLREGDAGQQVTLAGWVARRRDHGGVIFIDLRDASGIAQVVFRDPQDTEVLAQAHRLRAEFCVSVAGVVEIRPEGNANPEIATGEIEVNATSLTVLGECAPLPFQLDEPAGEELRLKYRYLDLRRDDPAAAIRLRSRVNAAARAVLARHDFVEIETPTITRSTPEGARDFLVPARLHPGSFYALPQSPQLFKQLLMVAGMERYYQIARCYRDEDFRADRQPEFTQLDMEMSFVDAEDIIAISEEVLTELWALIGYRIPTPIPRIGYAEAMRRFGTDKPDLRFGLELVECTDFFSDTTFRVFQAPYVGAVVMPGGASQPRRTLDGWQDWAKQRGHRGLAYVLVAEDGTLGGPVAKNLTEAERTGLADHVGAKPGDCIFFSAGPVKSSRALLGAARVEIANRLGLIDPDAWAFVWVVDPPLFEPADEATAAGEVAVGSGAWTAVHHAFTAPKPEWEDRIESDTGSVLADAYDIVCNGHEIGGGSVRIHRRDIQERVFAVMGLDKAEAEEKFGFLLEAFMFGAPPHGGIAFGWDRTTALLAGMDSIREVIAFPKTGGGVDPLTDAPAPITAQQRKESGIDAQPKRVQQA

[2] = molecular target: Shiga toxin 2 (Escherichia coli O157:H7) (UniProt P09385+P09386); assay: E. coli 0.157:H7 Shiga Toxin SOP - stx2 screening assay; format: functional; parameters: scale not given: direction of the effect not stated beside the values; settings: 30 µM

SMILES	Percent Effect [1]	Percent Effect [2]
CC(Cn1cncn1)NCc1nncn1C1CCCCC1 (stereo not given)	-4.88%	2.43%
COCCO[C@H]1CCN(Cc2cccs2)[C@H]1Cc1cccnc1	0.0141%	9.31%
CNC(=O)c1cc2c(nc1NCC(C)C)CCN(S(=O)(=O)C1CC1)CC2	-2.58%	1.28%
Cc1ccc(C(=O)Nc2cn[nH]c2)cn1	1.01%	15.1%
CCO[C@@H]1CCN(C(=O)c2ccc[nH]2)[C@@H]1Cc1cnn(C)c1	-1.78%	5.04%
CC(O)CC(C)(C)CNC(=O)NCc1cccc(-n2ccnc2)c1 (stereo not given)	1.43%	-7.32%
c1cnc(N2C[C@H]3CCN(c4cccnc4)C[C@H]3C2)nc1	-2.01%	-9.94%
Cn1cc(CN2CCCn3cnc(COCC4CC4)c3C2)cn1	1.66%	-1.47%
Cc1ccc(CN2CCC(F)(F)C3(CCN(c4cnccn4)C3)C2)o1 (stereo not given)	5.56%	-6.62%
Cc1cnn(CC2CCCN2C(=O)c2cccc(CC#N)c2)c1 (stereo not given)	-1.43%	8.24%
CCS(=O)(=O)Nc1ccc(C(=O)NCCCN2CCCC2)cc1	8.39%	-19%
Cc1ccc(NC2CCN(C(=O)COc3cccnc3)CC2)nn1	-4.47%	-129%
CCC1CN(CC(=O)Nc2sccc2C#N)CCO1 (stereo not given)	-2.46%	32.6%
Cc1nn(CC(C)C)c(N(C)C)c1CNCc1cc2ccccc2[nH]1	-2.12%	31.1%
CCn1c(CN(C)C)nnc1C1CCN(Cc2ccccc2)CC1	-0.862%	-23.5%
CN(CCCC#N)C1CCCN(Cc2noc(C3CC3)n2)C1 (stereo not given)	-2.54%	7.14%
CC1CN(CC2CCCCC2)CCN1c1ccc2nncn2n1 (stereo not given)	-1.32%	-96.5%
COc1ccccc1C(=O)N1Cc2cc(C)ccc2OCC1CN(C)C (stereo not given)	1.89%	-7.43%
O=S(=O)(NC1=NCN(CCc2cccs2)CN1)c1ccccc1	-3.8%	-12.6%
CN(CCn1nc2ccccn2c1=O)CC(=O)NC1CC1	-5.57%	-5.23%
Cc1ncnc(NCc2cc3n(n2)CCCN(S(C)(=O)=O)C3)c1C	0.518%	12.4%
Cc1cc2ccccc2n1CCC(=O)NCc1ncc[nH]1	-0.164%	4.66%
Cc1cc(Nc2nc(C)cs2)nc(C2CCCCN2CCO)n1 (stereo not given)	0.7%	-34.2%
O=C(c1cccc(=O)[nH]1)N(Cc1ccsc1)CC1CCCO1 (stereo not given)	0.0781%	-11.1%
Cc1cc(NC(=O)c2nc(N3CCCC3)ncc2Cl)nc(C(C)C)n1	2.49%	-23.7%

SMILES	Percent Effect [1]	Percent Effect [2]
CC(=O)N1CCC2(CC1)CC[C@@]1(C(=O)N(C)C)CN(S(C)(=O)=O)C[C@@H]21	-1.99%	-10.1%
CCc1nc(C2CCCN2C(=O)c2cc(C3CC3)[nH]n2)no1 (stereo not given)	-7.78%	8.24%
O=C(c1ccc(F)c(F)c1)N1CCCC1CN1CCCC1 (stereo not given)	-3.65%	-41.7%
O=C(CN1CCCC1Cn1cncn1)NCCOc1cccc(F)c1 (stereo not given)	-0.983%	18.7%
COc1cc(C(=O)N(Cc2cnn(C)c2)C(C)C)ccc1OCC(N)=O	0.225%	33%
CN(CCc1ccccc1)Cc1cc(C(=O)N2CCCC2(C)C)no1	0.433%	-34.7%
O=S1(=O)C[C@@H]2[C@H](C1)N(Cc1ncc[nH]1)CCN2CC1CC1	0.123%	4.23%
O=C(NCc1ccco1)c1nn(C2CCS(=O)(=O)C2)c2c1CCCC2 (stereo not given)	-2.28%	8.96%
Cc1c(C(=O)NCC2CCCO2)nnn1-c1cccc2c1CCN(C)C2 (stereo not given)	3.06%	-26.5%
CNC(=O)CN(C)c1nc(-c2ccncc2)nc2c1CCN(C(C)=O)C2	-1.03%	-0.42%
O=C1CC2(CCCCC2)CC(=O)N1CC(O)COCc1ccc(Cl)cc1 (stereo not given)	0.607%	11%
COc1c(CNCc2cccc(Cn3ccnc3)c2)c(C)nn1C	7.35%	14.4%
O=C(c1ccccc1-c1ccccc1)N1CCOC2(CNCCOC2)C1 (stereo not given)	1.51%	-1.85%
CCn1nc(-c2ccccc2F)ccc1=O	0.691%	-6.78%
CN1CCC(c2ncc3c(n2)CCN(C(=O)CC2C=CCC2)C3)CC1 (stereo not given)	0.956%	-1.54%
O=C(NCCc1ccccn1)NC1CCN(c2ncccn2)CC1	1.19%	-12.3%
O=C(CN(C1=NCCCC1)c1ccccc1)c1ccccc1	2.67%	-26.2%
Cc1ccc(N(C)C2CCN(C(=O)c3ccsc3)CC2)nn1	0.243%	1.6%
Cc1cnn(CCC(=O)N2CCC(Nc3cccnn3)CC2)c1	1.38%	16.1%
CCCSCC(=O)NS(=O)(=O)c1ccc2c(c1)OCCO2	-3.99%	19.7%
O=C(C1CC1)N1CC[C@H](O)[C@@H]1Cc1ccccc1	-2%	1.84%
COc1ccc(C(CO)NC(=O)Nc2cccnc2)cc1 (stereo not given)	-1.35%	-19.2%
Cc1ccc(S(=O)(=O)N2CCc3nc(C4CCNCC4)ncc3C2)cc1	-1.21%	8.71%
COc1cc(CNC(=O)c2c(C)noc2C(C)C)ccn1	-1.27%	-44%
CCC(C)NC(=O)Cc1c(C)nc2c(c1C)c(=O)[nH]n2C (stereo not given)	5.44%	-28.6%
